# Changes are numbered by the printed parent chain.
# What was measured:
# Assay in all cases: PBM; 200 nM protein, PBS
# Conditions in all cases: dsDNA, one strand shown
# [1] = biological target: T1, VENTX (Homo sapiens, UniProt O95231 78-163, R121Q)
# T1 sequence: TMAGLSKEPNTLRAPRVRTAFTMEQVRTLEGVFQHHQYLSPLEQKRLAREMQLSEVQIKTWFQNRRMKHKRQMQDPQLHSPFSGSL
# [2] = biological target: T2, VENTX (Homo sapiens, UniProt O95231 78-163)
# T2 sequence: T1 sequence with Q44R
# [3] = biological target: PRRX1 (Homo sapiens, UniProt P54821 80-166, F113S)
# [4] = biological target: T3, VENTX (Homo sapiens, UniProt O95231 78-163, Y115F)
# T3 sequence: T1 sequence with Y38F, Q44R
# [5] = biological target: PRRX1 (Homo sapiens, UniProt P54821 80-166)
# [6] = biological target: HOXA7 (Homo sapiens, UniProt P31268 116-202)
# [7] = biological target: HOXB6 (Homo sapiens, UniProt P17509 132-218, K202E)
# [8] = biological target: HOXA2 (Homo sapiens, UniProt O43364 129-215, R185K)
# [9] = biological target: VAX1 (Homo sapiens, UniProt Q5SQQ9 86-172)
# [10] = biological target: VAX1 (Homo sapiens, UniProt Q5SQQ9 86-172, T142I)
# [11] = biological target: HOXA7 (Homo sapiens, UniProt P31268 116-202, W177C)
# [12] = biological target: VAX1 (Homo sapiens, UniProt Q5SQQ9 86-172, K157R)
# [13] = biological target: HOXB6 (Homo sapiens, UniProt P17509 132-218)
# [14] = biological target: HOXC10 (Homo sapiens, UniProt Q9NYD6 254-340)
# [15] = biological target: HOXC10 (Homo sapiens, UniProt Q9NYD6 254-340, K271E)
# HOXC10 (Homo sapiens, UniProt Q9NYD6 254-340, K271E), sequence (Q9NYD6 254-340 K271E): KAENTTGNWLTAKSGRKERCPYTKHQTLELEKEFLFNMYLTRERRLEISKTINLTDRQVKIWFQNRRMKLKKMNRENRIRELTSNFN
# PRRX1 (Homo sapiens, UniProt P54821 80-166, F113S), sequence (P54821 80-166 F113S): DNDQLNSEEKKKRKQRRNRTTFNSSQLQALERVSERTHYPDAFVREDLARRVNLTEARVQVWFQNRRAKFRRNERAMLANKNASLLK
# VAX1 (Homo sapiens, UniProt Q5SQQ9 86-172), sequence (Q5SQQ9 86-172): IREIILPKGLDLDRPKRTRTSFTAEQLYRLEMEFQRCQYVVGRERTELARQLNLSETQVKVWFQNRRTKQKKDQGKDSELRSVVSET
# HOXB6 (Homo sapiens, UniProt P17509 132-218), sequence (P17509 132-218): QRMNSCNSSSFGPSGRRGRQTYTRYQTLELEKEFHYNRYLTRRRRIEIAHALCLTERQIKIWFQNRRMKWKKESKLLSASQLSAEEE
# HOXB6 (Homo sapiens, UniProt P17509 132-218, K202E), sequence (P17509 132-218 K202E): as the sequence (P17509 132-218) above, with K71E counted along it
# PRRX1 (Homo sapiens, UniProt P54821 80-166), sequence (P54821 80-166): as the sequence (P54821 80-166 F113S) above, with S34F counted along it
# VAX1 (Homo sapiens, UniProt Q5SQQ9 86-172, T142I), sequence (Q5SQQ9 86-172 T142I): as the sequence (Q5SQQ9 86-172) above, with T57I counted along it
# HOXA7 (Homo sapiens, UniProt P31268 116-202), sequence (P31268 116-202): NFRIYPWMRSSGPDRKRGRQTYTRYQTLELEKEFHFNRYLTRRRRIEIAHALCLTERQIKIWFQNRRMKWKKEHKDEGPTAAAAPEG
# HOXA7 (Homo sapiens, UniProt P31268 116-202, W177C), sequence (P31268 116-202 W177C): as the sequence (P31268 116-202) above, with W62C counted along it
# HOXA2, sequence (O43364 129-215 R185K): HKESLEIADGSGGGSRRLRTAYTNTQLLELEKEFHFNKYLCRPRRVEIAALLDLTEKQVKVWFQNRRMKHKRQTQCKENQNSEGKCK
# HOXC10 (Homo sapiens, UniProt Q9NYD6 254-340), sequence (Q9NYD6 254-340): as the sequence (Q9NYD6 254-340 K271E) above, with E18K counted along it
# VAX1 (Homo sapiens, UniProt Q5SQQ9 86-172, K157R), sequence (Q5SQQ9 86-172 K157R): as the sequence (Q5SQQ9 86-172) above, with K72R counted along it
sequence,measurement,setting,value
GCCAACCC,binding signal,[1],"8.11 upbm affinity estimate (log intensity, higher = more binding, comparable within an allelic series)"
same,binding signal,[2],"7.96 upbm affinity estimate (log intensity, higher = more binding, comparable within an allelic series)"
same,binding signal,[3],"9.36 upbm affinity estimate (log intensity, higher = more binding, comparable within an allelic series)"
same,binding signal,[4],"8.24 upbm affinity estimate (log intensity, higher = more binding, comparable within an allelic series)"
same,binding signal,[5],"9.21 upbm affinity estimate (log intensity, higher = more binding, comparable within an allelic series)"
GCCCATTA,binding signal,[1],"12.1 upbm affinity estimate (log intensity, higher = more binding, comparable within an allelic series)"
same,binding signal,[2],"13 upbm affinity estimate (log intensity, higher = more binding, comparable within an allelic series)"
same,binding signal,[6],"11.3 upbm affinity estimate (log intensity, higher = more binding, comparable within an allelic series)"
same,binding signal,[4],"11.8 upbm affinity estimate (log intensity, higher = more binding, comparable within an allelic series)"
same,binding signal,[7],"9.82 upbm affinity estimate (log intensity, higher = more binding, comparable within an allelic series)"
same,binding signal,[8],"13.1 upbm affinity estimate (log intensity, higher = more binding, comparable within an allelic series)"
same,binding signal,[9],"12.8 upbm affinity estimate (log intensity, higher = more binding, comparable within an allelic series)"
same,binding signal,[10],"12.2 upbm affinity estimate (log intensity, higher = more binding, comparable within an allelic series)"
same,binding signal,[11],"8.75 upbm affinity estimate (log intensity, higher = more binding, comparable within an allelic series)"
same,binding signal,[12],"12.5 upbm affinity estimate (log intensity, higher = more binding, comparable within an allelic series)"
same,binding signal,[13],"11.8 upbm affinity estimate (log intensity, higher = more binding, comparable within an allelic series)"
AATAACAC,binding signal,[1],"9.57 upbm affinity estimate (log intensity, higher = more binding, comparable within an allelic series)"
same,binding signal,[2],"9.93 upbm affinity estimate (log intensity, higher = more binding, comparable within an allelic series)"
CCCCTCAG,binding signal,[1],"8.25 upbm affinity estimate (log intensity, higher = more binding, comparable within an allelic series)"
same,binding signal,[2],"8.19 upbm affinity estimate (log intensity, higher = more binding, comparable within an allelic series)"
same,binding signal,[14],"10.1 upbm affinity estimate (log intensity, higher = more binding, comparable within an allelic series)"
same,binding signal,[4],"8.01 upbm affinity estimate (log intensity, higher = more binding, comparable within an allelic series)"
same,binding signal,[15],"10.1 upbm affinity estimate (log intensity, higher = more binding, comparable within an allelic series)"

# Source: article PMC11006913
